{
  "source": "paper PMC11062922",
  "about": "(Nature Chemical Biology, 2023)",
  "parameters_in_all_cases": "species or system human, MV4-11 + K-562 + COLO205 + SK-N-BE2 + OVCAR-8",
  "key": {"ACVR1B": {"system": "ACVR1B", "settings": "read-out: apparent Kd, n = 1"}, "CDC42": {"system": "CDC42", "settings": "read-out: apparent Kd; compound concentrations:100 nM and 1000 nM (sheet 'Samples'); n = 1"}, "TGFBR1": {"system": "TGFBR1", "settings": "read-out: apparent Kd, n = 1"}, "CSNK1A1": {"system": "CSNK1A1", "settings": "read-out: apparent Kd; compound concentrations:100 nM and 1000 nM (sheet 'Samples'); n = 1"}, "CSNK1D": {"system": "CSNK1D", "settings": "read-out: apparent Kd; compound concentrations:100 nM and 1000 nM (sheet 'Samples'); n = 1"}, "CSNK1E": {"system": "CSNK1E", "settings": "read-out: apparent Kd; compound concentrations:100 nM and 1000 nM (sheet 'Samples'); n = 1"}, "MAP2K4": {"system": "MAP2K4", "settings": "read-out: apparent Kd; compound concentrations:100 nM and 1000 nM (sheet 'Samples'); n = 1"}, "ACOX3": {"system": "ACOX3", "settings": "read-out: apparent Kd; compound concentrations: 100 nM and 1000 nM (sheet 'Samples'), CATDS: 0.63885197419414497; n = 1"}, "FECH": {"system": "FECH", "settings": "read-out: apparent Kd; compound concentrations: 100 nM and 1000 nM (sheet 'Samples'), CATDS: 0.41072954272515799; n = 1"}, "ACVR1": {"system": "ACVR1", "settings": "read-out: apparent Kd, compound concentrations: 100 nM and 1000 nM (sheet 'Samples'), n = 1"}, "ACVR2B": {"system": "ACVR2B", "settings": "read-out: apparent Kd, compound concentrations: 100 nM and 1000 nM (sheet 'Samples'), n = 1"}, "BCR": {"system": "BCR", "settings": "read-out: apparent Kd; compound concentrations: 100 nM and 1000 nM (sheet 'Samples'), CATDS: 8.1652957748264393E-2; n = 1"}, "BMPR1B": {"system": "BMPR1B", "settings": "read-out: apparent Kd, compound concentrations: 100 nM and 1000 nM (sheet 'Samples'), n = 1"}, "CDC7": {"system": "CDC7", "settings": "read-out: apparent Kd; compound concentrations: 100 nM and 1000 nM (sheet 'Samples'), CATDS: 4.9206883035311198E-2; n = 1"}, "CDK4": {"system": "CDK4", "settings": "read-out: apparent Kd; compound concentrations: 100 nM and 1000 nM (sheet 'Samples'), CATDS: 4.8870042780869302E-2; n = 1"}, "EPHA1": {"system": "EPHA1", "settings": "read-out: apparent Kd; compound concentrations: 100 nM and 1000 nM (sheet 'Samples'), CATDS: 7.9880542471912896E-2; n = 1"}, "GAK": {"system": "GAK", "settings": "read-out: apparent Kd, n = 1"}, "MAP2K1": {"system": "MAP2K1", "settings": "read-out: apparent Kd; compound concentrations: 100 nM and 1000 nM (sheet 'Samples'), CATDS: 4.7289887756517802E-2; n = 1"}, "NLK": {"system": "NLK", "settings": "read-out: apparent Kd; compound concentrations: 100 nM and 1000 nM (sheet 'Samples'), CATDS: 5.29869352744404E-2; n = 1"}, "RIPK2": {"system": "RIPK2", "settings": "read-out: apparent Kd, compound concentrations: 100 nM and 1000 nM (sheet 'Samples'), n = 1"}, "RIPK3": {"system": "RIPK3", "settings": "read-out: apparent Kd; compound concentrations: 100 nM and 1000 nM (sheet 'Samples'), CATDS: 5.9537511979901002E-2; n = 1"}, "TGFBR2": {"system": "TGFBR2", "settings": "read-out: apparent Kd, n = 1"}, "CDK7": {"system": "CDK7", "settings": "read-out: apparent Kd; compound concentrations:100 nM and 1000 nM (sheet 'Samples'); n = 1"}, "NQO2": {"system": "NQO2", "settings": "read-out: apparent Kd; compound concentrations:100 nM and 1000 nM (sheet 'Samples'); n = 1"}, "PRKD2": {"system": "PRKD2", "settings": "read-out: apparent Kd; compound concentrations:100 nM and 1000 nM (sheet 'Samples'); n = 1"}, "PRKD3": {"system": "PRKD3", "settings": "read-out: apparent Kd; compound concentrations:100 nM and 1000 nM (sheet 'Samples'); n = 1"}, "TNIK": {"system": "TNIK", "settings": "read-out: apparent Kd; compound concentrations:100 nM and 1000 nM (sheet 'Samples'); n = 1"}, "TNK1": {"system": "TNK1", "settings": "read-out: apparent Kd; compound concentrations:100 nM and 1000 nM (sheet 'Samples'); n = 1"}, "ADRBK1": {"system": "ADRBK1", "settings": "read-out: apparent Kd; compound concentrations: 100 nM and 1000 nM (sheet 'Samples'), CATDS: 7.2370560484510002E-2; n = 1"}, "BMPR1A": {"system": "BMPR1A", "settings": "read-out: apparent Kd; compound concentrations: 100 nM and 1000 nM (sheet 'Samples'), CATDS: 0.17247820312197201; n = 1"}, "ZAK": {"system": "ZAK", "settings": "read-out: apparent Kd; compound concentrations: 100 nM and 1000 nM (sheet 'Samples'), CATDS: 6.5320579429353404E-2; n = 1"}, "[1]": {"settings": "compound concentrations:100 nM and 1000 nM (sheet 'Samples')"}},
  "note": "Like-named read-outs stand apart in the source and are kept apart here.",
  "data": [
    {"smiles": "Cl.NC(=O)c1ccc(-c2nc(-c3ccccn3)c(-c3ccc4c(c3)OCO4)[nH]2)cc1", "note": "[SB-431542-A]", "values": [
      {"measurement": "potency estimated from few doses", "setting": "ACVR1B; [1]", "value": 1140, "unit": "nM"},
      {"measurement": "potency estimated from few doses", "setting": "CDC42", "value": 731, "unit": "nM"},
      {"measurement": "potency estimated from few doses", "setting": "TGFBR1; [1]", "value": 946, "unit": "nM"}
    ]},
    {"smiles": "Cl.c1ccc(-c2nc3n(c2-c2ccc4c(c2)OCO4)CCC3)nc1", "note": "[SB-400868-A]", "values": [
      {"measurement": "potency estimated from few doses", "setting": "ACVR1B; [1]", "value": 87, "unit": "nM"},
      {"measurement": "potency estimated from few doses", "setting": "CSNK1A1", "value": 369, "unit": "nM"},
      {"measurement": "potency estimated from few doses", "setting": "CSNK1D", "value": 150, "unit": "nM"},
      {"measurement": "potency estimated from few doses", "setting": "CSNK1E", "value": 262, "unit": "nM"},
      {"measurement": "potency estimated from few doses", "setting": "MAP2K4", "value": 1900, "unit": "nM"}
    ]},
    {"smiles": "Cc1ccc(NC(=O)c2cccc(C#N)c2)cc1-c1ccc(C(=O)Nc2ccncc2)cc1", "note": "[GSK1398463A]", "values": [
      {"measurement": "potency estimated from few doses", "setting": "ACOX3", "value": 513, "unit": "nM"},
      {"measurement": "potency estimated from few doses", "setting": "FECH", "value": 1300, "unit": "nM"}
    ]},
    {"smiles": "Oc1cc(Nc2ccnc3cc(I)ccc23)ccc1F", "note": "[GW552771X]", "values": [
      {"measurement": "potency estimated from few doses", "setting": "ACVR1B; compound concentrations: 100 nM and 1000 nM (sheet 'Samples'), CATDS: 5.5704311303099698E-2", "value": 1050, "unit": "nM"},
      {"measurement": "potency estimated from few doses", "setting": "ACVR1; CATDS: 5.3500871089908003E-2", "value": 1220, "unit": "nM"},
      {"measurement": "potency estimated from few doses", "setting": "ACVR2B; CATDS: 0.67080964654625497", "value": 4.54, "unit": "nM"},
      {"measurement": "potency estimated from few doses", "setting": "BCR", "value": 339, "unit": "nM"},
      {"measurement": "potency estimated from few doses", "setting": "BMPR1B; CATDS: 7.3247906456106002E-2", "value": 452, "unit": "nM"},
      {"measurement": "potency estimated from few doses", "setting": "CDC7", "value": 1710, "unit": "nM"},
      {"measurement": "potency estimated from few doses", "setting": "CDK4", "value": 1760, "unit": "nM"},
      {"measurement": "potency estimated from few doses", "setting": "EPHA1", "value": 359, "unit": "nM"},
      {"measurement": "potency estimated from few doses", "setting": "GAK; compound concentrations: 100 nM and 1000 nM (sheet 'Samples'), CATDS: 0.131761231196901", "value": 109, "unit": "nM"},
      {"measurement": "potency estimated from few doses", "setting": "MAP2K1", "value": 2050, "unit": "nM"},
      {"measurement": "potency estimated from few doses", "setting": "NLK", "value": 1260, "unit": "nM"},
      {"measurement": "potency estimated from few doses", "setting": "RIPK2; CATDS: 0.100310805321257", "value": 204, "unit": "nM"},
      {"measurement": "potency estimated from few doses", "setting": "RIPK3", "value": 838, "unit": "nM"},
      {"measurement": "potency estimated from few doses", "setting": "TGFBR2; compound concentrations: 100 nM and 1000 nM (sheet 'Samples'), CATDS: 0.233102504079717", "value": 32.2, "unit": "nM"}
    ]},
    {"smiles": "c1ccc(-c2n[nH]cc2-c2ccnc(-c3ccc(CNC4CCOCC4)cc3)c2)nc1", "note": "[GW709213X]", "values": [
      {"measurement": "potency estimated from few doses", "setting": "ACVR1B; [1]", "value": 39.1, "unit": "nM"},
      {"measurement": "potency estimated from few doses", "setting": "CDK7", "value": 1090, "unit": "nM"},
      {"measurement": "potency estimated from few doses", "setting": "CSNK1D", "value": 1500, "unit": "nM"},
      {"measurement": "potency estimated from few doses", "setting": "GAK; [1]", "value": 1150, "unit": "nM"},
      {"measurement": "potency estimated from few doses", "setting": "NQO2", "value": 925, "unit": "nM"},
      {"measurement": "potency estimated from few doses", "setting": "PRKD2", "value": 195, "unit": "nM"},
      {"measurement": "potency estimated from few doses", "setting": "PRKD3", "value": 193, "unit": "nM"},
      {"measurement": "potency estimated from few doses", "setting": "TGFBR1; [1]", "value": 12.6, "unit": "nM"},
      {"measurement": "potency estimated from few doses", "setting": "TGFBR2; [1]", "value": 1330, "unit": "nM"},
      {"measurement": "potency estimated from few doses", "setting": "TNIK", "value": 2410, "unit": "nM"},
      {"measurement": "potency estimated from few doses", "setting": "TNK1", "value": 445, "unit": "nM"}
    ]},
    {"smiles": "COc1cc(-c2cncc(-c3cnn(C4CCNCC4)c3)c2)cc(OC)c1OC", "note": "[K05908]", "values": [
      {"measurement": "potency estimated from few doses", "setting": "ACVR1B; compound concentrations: 100 nM and 1000 nM (sheet 'Samples'), CATDS: 0.127263158539664", "value": 93.1, "unit": "nM"},
      {"measurement": "potency estimated from few doses", "setting": "ACVR1; CATDS: 0.77187058261615105", "value": 1.97, "unit": "nM"},
      {"measurement": "potency estimated from few doses", "setting": "ACVR2B; CATDS: 7.0258773018851195E-2", "value": 1360, "unit": "nM"},
      {"measurement": "potency estimated from few doses", "setting": "ADRBK1", "value": 1110, "unit": "nM"},
      {"measurement": "potency estimated from few doses", "setting": "BMPR1A", "value": 42.3, "unit": "nM"},
      {"measurement": "potency estimated from few doses", "setting": "BMPR1B; CATDS: 0.14495542747652801", "value": 65, "unit": "nM"},
      {"measurement": "potency estimated from few doses", "setting": "RIPK2; CATDS: 0.16221198549174301", "value": 49, "unit": "nM"},
      {"measurement": "potency estimated from few doses", "setting": "TGFBR1; compound concentrations: 100 nM and 1000 nM (sheet 'Samples'), CATDS: 0.103891234408396", "value": 181, "unit": "nM"},
      {"measurement": "potency estimated from few doses", "setting": "ZAK", "value": 2410, "unit": "nM"}
    ]}
  ]
}
